Data reported in PubChem BioAssay AID2401 (Southern Research Specialized Biocontainment Screening …, 2010).
In all, about 2,200 compounds went through this assay and about 530 (24%) were called active.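 How the source made its calls: active means inhibition above a set limit at one or more concentrations of the dose series; inactive means inhibition under that limit at every dose.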 A selection follows. Results with a measured potency or affinity are listed apart.

Test: S. Typhimurium nonspecific reporter signal inhibition – Salmonella Typhimurium, GFP fluorescence, counter-screen for PhoP regulon inhibitor project, dose response (AID 2401);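 further: S. typhimurium with Mg-insensitive nmpC-GFP reporter grown at 10 µM Mg2+; drop in reporter fluorescence reflects general culture growth inhibition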
Settings: 4 h; series mostly up to 150 µM

SMILES	outcome
c1coc(CNc2c3c(nc4ncnn24)CCCC3)c1	inactive
O=C(NNc1nc(-c2ccccc2)cs1)c1ccco1	inactive
COCCNS(=O)(=O)c1cccn1-c1ncc(C(F)(F)F)cc1Cl	inactive
CC(=O)c1c(C)n([O-])c2cc(F)c(F)cc2[n+]1=O	inactive
CCOC(=O)CN(C)Cc1c[nH]c2ccccc12	inactive
O=c1c2cc(Br)ccc2nc(-c2ccccc2)n1O	inactive
N#Cc1c(-c2ccco2)cc(-c2ccc(F)cc2)nc1N	inactive
O=C1N2CCCc3cccc(c32)C12Nc1ccccc1S2 (centres undefined)	inactive
CN1CCN(C(c2cccc(C(F)(F)F)c2)c2nnnn2C(C)(C)C)CC1 (centres undefined)	inactive
C#CCN1C(=O)C(O)(CC(=O)c2ccc(OC)c(OC)c2)c2ccccc21 (centres undefined)	inactive
CCCCn1cnc2sc(-c3ccccc3)cc2c1=O	inactive
O=C(Nc1ccc2c(c1)OCO2)c1cnn2cccnc12	inactive
CN(C)S(=O)(=O)Oc1ccsc1C(=O)Nc1ccccc1Cl	inactive
CCSc1cc(N2CCCC2)nc(-c2cccc(C)c2)n1	inactive
CC(C)c1ccc(C2C3CSCC=C3C(C#N)=C(N)C2(C#N)C#N)cc1 (centres undefined)	inactive
Cn1c(CN2CCCCC2)nc2cc(NS(=O)(=O)c3ccc(Cl)cc3)ccc21	inactive
COc1ccc(S(=O)(=O)N2Cc3ccccc3CC2C(=O)N2CCOCC2)cc1OC (centres undefined)	inactive
Clc1ccc(SCCCCn2ccnc2)cc1	inactive
O=c1[nH]c(NNC(=S)NCc2ccccc2)nc2c1C1(CCCCC1)Cc1ccccc1-2	inactive
O=S1(=O)C=CC(Nc2cccc(Cl)c2)C1 (centres undefined)	inactive
O=C(CSc1nnc2c(Cl)cc(Cl)cn12)NC1CCS(=O)(=O)C1 (centres undefined)	inactive
CCc1cccc(NC(=O)Nc2cccs2)c1	inactive
COc1cccc2c(=O)c3c(cnn3C)n(C)c12	inactive
COC(=O)c1cccc(NC(=O)CCCOc2ccccc2)c1	inactive
O=C(NCc1cccs1)c1cccc(Nc2nc3ccc(Br)cc3[nH]2)c1	inactive

SMILES	outcome
Cn1c(=O)n(CC(=O)Nc2ccccc2)c2ccccc21	inactive
O=C(O)C1CC=CCC1C(=O)NC12CC3CC(CC(C3)C1)C2 (centres undefined)	inactive
O=C(OCc1nnc(-c2ccccc2)o1)c1ccc(S(=O)(=O)NCc2ccco2)cc1	inactive
Cc1ccc(NC(=O)CCN2CCc3ccccc3C2)cc1	inactive
CN(C)CC(=O)Nc1nc(-c2ccccc2)cs1	inactive
COc1ccc(-c2csc(NC(=O)C3CCCO3)n2)cc1 (centres undefined)	inactive
Cc1ccc(C[n+]2cc(-c3ccc(Cl)cc3)n3c2CCC3)cc1	inactive
CCOC(=S)SCC(=O)Nc1nc(-c2ccccc2)cs1	inactive
Cc1nc(NC(=O)c2ccccc2)sc1-c1csc(Nc2ccc(F)cc2)n1	inactive
CCOC(=O)C1=C(C)N(CCO)C(=O)NC1c1cccc(O)c1 (centres undefined)	inactive
CCCNC(=O)CSc1nnc(C)s1	inactive
Cc1nc2c(Cl)cccc2c2c1CC(CBr)O2 (centres undefined)	inactive
CCC1=NNc2cccc3c(OC)ccc1c23	inactive
COc1ccc(-c2c/c(=N\c3nc(-c4ccccc4)c(C)s3)c3ccccc3o2)cc1O	inactive
COC(=O)c1c(C)oc2ccc(NS(=O)(=O)c3cccs3)cc12	inactive
O=C(CCNS(=O)(=O)c1cccc2nsnc12)NCc1cccs1	inactive
O=C(NCc1cccs1)[C@@H]1CSC2c3ccccc3C(=O)N21 (some centres undefined)	inactive
Nc1cc(N)nc(SCc2cc(=O)oc3cc4c(cc23)CCC4)n1	inactive
CCCn1c(SCC(=O)c2c(C)[nH]c(C)c2C(=O)OCC)nc2ccccc21	inactive
O=C(CCCN1C(=O)CCC1=O)Nc1ccc2c(c1)OCCO2	inactive
CCCCCNS(=O)(=O)c1cc(C)ccc1OC	inactive
CCCCn1nnnc1NCc1cc(OC)c(OC)cc1OC	inactive
Cc1ccc(S(=O)(=O)NCCC(=O)OCn2nnc3ccccc3c2=O)cc1	inactive
COc1ccc(-c2nnn(CC(=O)N(Cc3ccco3)C(C(=O)NCC3CCCO3)c3ccco3)n2)cc1 (centres undefined)	inactive
COC(=O)c1cc(C#N)c(Oc2ccc(F)cc2)nc1C	inactive

SMILES	outcome
O=C1C(c2ccc(F)cc2)N(Cc2ccc3c(c2)OCO3)C(=O)CN1C1CCCCCC1 (centres undefined)	inactive
Cc1ccc(-c2[nH]c(-c3ccc(Cl)cc3)nc2SCC(=O)NCC2CCCO2)cc1 (centres undefined)	inactive
COc1cc(C(=O)NC(=S)Nc2ccc3oc(=O)ccc3c2)cc(OC)c1OC	inactive
Cc1nc(N2CCN(c3ccccc3)CC2)nc2c1C(=O)CC(C)C2 (centres undefined)	inactive
O=C(Nc1ccc2oc(-c3ccc(Cl)c(Cl)c3)nc2c1)c1ncn[nH]1	inactive
O=C(NCc1ccccn1)c1cn(-c2ccccc2)nc1-c1ccc(Cl)cc1	inactive
O=C(OCc1ccccc1)c1cn(-c2ccccc2)nc1-c1ccncc1	inactive
CCc1ccc(C(c2c(C)nn(-c3ccccc3)c2N)c2c(C)nn(-c3ccccc3)c2N)cc1	inactive
O=C(COC(=O)c1cn(-c2ccccc2)nc1-c1ccccc1)c1cccc([N+](=O)[O-])c1	inactive
C/C(=N\N=C(/N)SC1CC(=O)N(c2cccc(Cl)c2)C1=O)c1cccs1 (centres undefined)	inactive
Cc1ccc(-n2ncc3c(N4CCN(c5ccccc5)CC4)ncnc32)c(C)c1	inactive
Cc1ccccc1-n1c(=O)c2ccccc2n2cnnc12	inactive
CCCn1nnc(NC(=O)c2ccc(Br)o2)n1	inactive
O=C(NCc1cccnc1)c1ccc(Cl)cc1[N+](=O)[O-]	inactive
Cc1cc([N+](=O)[O-])cc2ncccc12	inactive
Cc1ccc(NC(=O)COc2ncnc3c(Cl)cc(Cl)cc23)cc1[N+](=O)[O-]	inactive
CC1(C)CC(=O)C2=C(C1)N(c1ccc(F)cc1)C(N)=C(C#N)C2c1cccs1 (centres undefined)	inactive
CCn1c(=O)c(=O)[nH]c2cc(C(=O)NCC3CCCCC3)ccc21	inactive
O=c1c2c([nH]c3ccccc13)CCCCC2	inactive
Cc1cc(NC(=O)c2ccco2)ccc1-n1cnnn1	inactive
c1ccc(CSc2nnc(-c3ccncc3)o2)cc1	inactive
O=C1Nc2ccc(F)cc2C12SCCS2	inactive
CC(=S)c1c(C)cc2cc(C)ccn12	inactive
COc1ccc(N=c2cc(-c3ccc(OC)cc3)oc3ccccc23)cc1	inactive
